The target in one assay is Albumin (Bos taurus) (UniProt P02769). As to the kind of experiment: bovine serum albumin binders on microarray, profiling panel, artefact control for SMM control protein annotation, biochemical, small-molecule microarray, Alexa647 label, 635/667 nm fluorescence (AID 1118).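 Note: score merges 667 nm emission intensity and signal-to-noise per printed compound spot.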 To be noted: BSA-A647 binding, fluorescence 635 nm, higher = more signal.
Assay [1] in a line: small-molecule microarray binders of probe aXIP, primary screen, biochemical, NeuroSMM set, 635/667 nm fluorescence (AID 1119).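 Note: probe is the protein aXip251-270 applied at 1 µg/mL to compound-printed slides; binding of probe to printed compounds measured as 667 nm fluorescence plus signal to noise.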 To be noted: higher = more signal, called active from +8 up or from −8 down.
The nature of assay [2]: small-molecule binders of probe aNOTCH3, primary screen, biochemical, small-molecule microarray, 635/667 nm fluorescence (AID 1120).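 Note: probe is a biotin-tagged antibody raised against NOTCH3 rather than NOTCH3 protein; score merges spot fluorescence near 667 nm with spot signal to noise.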 To be noted: higher = more signal.
Assay [3] can be described thus: small-molecule binders of probe aNOTCH2, primary screen, biochemical, small-molecule microarray, 635/667 nm fluorescence (AID 1121).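 Note: score merges feature fluorescence read at 667 nm with its signal to noise.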 To be noted: higher = more signal.
The target in assay [4] is Carbonic anhydrase 2 (Homo sapiens) (UniProt P00918). Put plainly: CAII small-molecule binders, profiling panel, biochemical, small-molecule microarray, Alexa647-labelled CAII (AID 1122). To be noted: CAII-A647 binding fluorescence, higher = more signal.
Assay [5] is described as follows: COS7 lysate on small-molecule microarray, probe aHis, 635 nm (AID 1123).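 Note: z-score combines 667nm fluorescence intensity with signal-to-noise per printed compound spot.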 To be noted: COS7 cell lysate, fluorescence, higher = more signal.
Assay [6] can be described thus: compound binding in COS7 lysate, probe aLAP1, primary screen, cell lysate, small-molecule microarray (AID 1124).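 Note: lysate comes from COS7 cells expressing LAP1 and is applied at 0.3 µg/mL; score merges spot fluorescence near 667 nm with signal-to-noise over triplicate slides.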 To be noted: probe aLAP1, fluorescence, higher = more signal.
Another assay concerns Sam68 (KHDRBS1). As to the kind of experiment: Sam68 small-molecule binders, primary screen, biochemical, small-molecule microarray, 635 nm fluorescence (AID 1125).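 Note: score merges 667 nm channel intensity with signal to noise over triplicate slides.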 To be noted: small-molecule microarray binding, higher = more signal.
Assay [7] concerns Chordin-like protein 2 (CHRDL2). Put plainly: CHRDL2 small-molecule binders, primary screen, biochemical, small-molecule microarray, 635 nm fluorescence (AID 1126).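 Note: printed compound slides probed with Chrdl2 protein at 4 µg/mL for 1 h at 4 C; score merges 667 nm emission intensity with signal to noise over three replicate slides.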 To be noted: small-molecule microarray binding, fluorescence 635 nm; higher = more signal.
Assay [8] concerns the target Concanavalin-A (Canavalia ensiformis) (UniProt P02866). Put plainly: ConA small-molecule binders, primary screen, artefact control for SMM control protein annotation, biochemical, small-molecule microarray, Alexa647 label, 635 nm (AID 1127).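 Note: z combines 667 nm emission intensity with signal-to-noise across three replicate slides.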 To be noted: ConA-A647 binding fluorescence, higher = more signal.
Assay [9] can be described thus: anti-His antibody binders, primary screen, artefact control for SMM control protein annotation, biochemical, small-molecule microarray, 635 nm fluorescence (AID 1128).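 Note: score merges feature fluorescence with signal-to-noise for each printed compound spot.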 To be noted: anti-His Alexa647 antibody binding, higher = more signal.
Assay [10] relates to Human papillomavirus type 1a E7 protein (residues 1-88). As to the kind of experiment: HPV1a E7 small-molecule binders, primary screen, biochemical, small-molecule microarray, residues 1-88, 635 nm (AID 1129). To be noted: small-molecule microarray binding, fluorescence 635 nm; higher = more signal.
Assay [11] addresses Focal adhesion kinase 1 (Homo sapiens) (UniProt Q05397). Put plainly: small-molecule microarray binders of FAK, primary screen, biochemical, 635/667 nm fluorescence, BSA, DTT (AID 1130).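 Note: composite of spot emission at 667 nm and signal to noise over triplicate slides.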 To be noted: PTK2 binding, 635 nm fluorescence, higher = more signal.
Assay [12] relates to Fibrinogen (Alexa647-labelled). Put plainly: fibrinogen binders on compound microarrays, profiling panel, artefact control for SMM control-protein annotation, biochemical, small-molecule microarray, 635/667 nm fluorescence (AID 1131).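 Note: z-score merges 667 nm fluorescence with per-spot signal-to-noise over triplicate slides.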 To be noted: fibrinogen-A647 binding fluorescence, higher = more signal.
The target of assay [13] is Follistatin (Homo sapiens) (UniProt P19883). Put plainly: follistatin binders on small-molecule microarrays, primary screen, biochemical, small-molecule microarray, 635/667 nm fluorescence (AID 1132). To be noted: FST binding, 635 nm fluorescence, higher = more signal.
Chain of Follistatin (Homo sapiens) (P19883 whole entry, looked up): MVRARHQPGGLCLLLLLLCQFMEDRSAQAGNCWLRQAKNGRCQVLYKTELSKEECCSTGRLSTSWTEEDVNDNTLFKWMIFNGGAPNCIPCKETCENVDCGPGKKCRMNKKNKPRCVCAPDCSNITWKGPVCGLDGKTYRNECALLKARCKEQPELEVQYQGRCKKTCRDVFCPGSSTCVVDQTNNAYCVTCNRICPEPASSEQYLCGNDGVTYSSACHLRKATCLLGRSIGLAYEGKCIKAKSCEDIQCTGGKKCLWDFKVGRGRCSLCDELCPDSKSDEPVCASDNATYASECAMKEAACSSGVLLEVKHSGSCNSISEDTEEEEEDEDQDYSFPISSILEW
Assay [14] addresses Fibroblast growth factor 2 (Homo sapiens) (UniProt P09038). As to the kind of experiment: FGF2 binders on small-molecule microarrays, primary screen, biochemical, small-molecule microarray, 635/667 nm fluorescence (AID 1133). To be noted: small-molecule microarray binding, FGF2, fluorescence 635/667; higher = more signal.
Assay [15] in a line: mitochondrial membrane potential change in A549 cells, profiling panel, cell-based, JC-1 fluorescence, basal, 24 h, 100 nL (AID 1138).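 Note: A549 lung adenocarcinoma cells under basal conditions with no added stimulus; test concentration not given here.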 To be noted: higher = more signal.
The subject of the next assay is Lefty1. As to the kind of experiment: Lefty1 binders on small-molecule microarrays, primary screen, biochemical, small-molecule microarray, 635/667 nm fluorescence (AID 1139). To be noted: small-molecule microarray binding, fluorescence 635/667; higher = more signal.
The subject of assay [16] is wheat germ agglutinin (Triticum aestivum), Alexa647-labelled. Put plainly: wheat germ agglutinin binders on compound microarrays, profiling panel, artefact control for SMM control-protein annotation, biochemical, small-molecule microarray, 635/667 nm fluorescence (AID 1140).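 Note: score merges 667 nm feature emission with signal to noise over triplicate slides.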 To be noted: WGA-A647 binding, 635 nm fluorescence, higher = more signal.
Assay [17] has as its target Luciferin 4-monooxygenase (Photinus pyralis) (UniProt P08659). As to the kind of experiment: firefly luciferase enzyme inhibitors, primary screen, biochemical, luminescence, purified enzyme, 2006 set (AID 1141).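 Note: cell-free assay with purified firefly luciferase at 100 ng per well in PBS; test concentration not given here.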 To be noted: SteadyGlo luminescence, 30 min, higher = more signal, called active from +8 up or from −8 down.

Each structure is given as a SMILES string. Calls of active or inactive are those of the source.

Chain of Albumin (Bos taurus) (P02769 whole entry, looked up): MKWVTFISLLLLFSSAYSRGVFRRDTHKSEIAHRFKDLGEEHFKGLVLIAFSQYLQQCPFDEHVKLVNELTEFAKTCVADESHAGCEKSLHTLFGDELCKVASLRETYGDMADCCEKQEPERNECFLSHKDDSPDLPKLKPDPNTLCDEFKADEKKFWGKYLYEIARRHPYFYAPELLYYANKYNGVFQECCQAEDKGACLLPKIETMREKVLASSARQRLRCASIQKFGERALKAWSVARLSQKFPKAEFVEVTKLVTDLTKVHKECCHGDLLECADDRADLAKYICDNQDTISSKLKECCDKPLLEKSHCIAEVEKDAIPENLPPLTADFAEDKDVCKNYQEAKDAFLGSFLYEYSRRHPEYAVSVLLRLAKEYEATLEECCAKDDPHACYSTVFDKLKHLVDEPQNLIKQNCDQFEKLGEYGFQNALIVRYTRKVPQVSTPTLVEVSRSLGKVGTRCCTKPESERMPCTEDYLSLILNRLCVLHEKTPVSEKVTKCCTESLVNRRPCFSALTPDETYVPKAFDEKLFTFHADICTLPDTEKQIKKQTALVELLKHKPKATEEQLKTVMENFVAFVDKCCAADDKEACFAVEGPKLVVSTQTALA
Chain of Concanavalin-A (Canavalia ensiformis) (P02866 whole entry, looked up): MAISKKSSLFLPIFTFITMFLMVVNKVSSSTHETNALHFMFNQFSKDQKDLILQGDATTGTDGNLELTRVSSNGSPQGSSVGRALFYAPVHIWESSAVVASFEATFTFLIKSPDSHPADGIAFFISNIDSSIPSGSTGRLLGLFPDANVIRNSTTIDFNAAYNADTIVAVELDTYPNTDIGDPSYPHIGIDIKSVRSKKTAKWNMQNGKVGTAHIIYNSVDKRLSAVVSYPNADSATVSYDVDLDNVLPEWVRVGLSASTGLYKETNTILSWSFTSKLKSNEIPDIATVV
Chain of Focal adhesion kinase 1 (Homo sapiens) (Q05397 whole entry, looked up): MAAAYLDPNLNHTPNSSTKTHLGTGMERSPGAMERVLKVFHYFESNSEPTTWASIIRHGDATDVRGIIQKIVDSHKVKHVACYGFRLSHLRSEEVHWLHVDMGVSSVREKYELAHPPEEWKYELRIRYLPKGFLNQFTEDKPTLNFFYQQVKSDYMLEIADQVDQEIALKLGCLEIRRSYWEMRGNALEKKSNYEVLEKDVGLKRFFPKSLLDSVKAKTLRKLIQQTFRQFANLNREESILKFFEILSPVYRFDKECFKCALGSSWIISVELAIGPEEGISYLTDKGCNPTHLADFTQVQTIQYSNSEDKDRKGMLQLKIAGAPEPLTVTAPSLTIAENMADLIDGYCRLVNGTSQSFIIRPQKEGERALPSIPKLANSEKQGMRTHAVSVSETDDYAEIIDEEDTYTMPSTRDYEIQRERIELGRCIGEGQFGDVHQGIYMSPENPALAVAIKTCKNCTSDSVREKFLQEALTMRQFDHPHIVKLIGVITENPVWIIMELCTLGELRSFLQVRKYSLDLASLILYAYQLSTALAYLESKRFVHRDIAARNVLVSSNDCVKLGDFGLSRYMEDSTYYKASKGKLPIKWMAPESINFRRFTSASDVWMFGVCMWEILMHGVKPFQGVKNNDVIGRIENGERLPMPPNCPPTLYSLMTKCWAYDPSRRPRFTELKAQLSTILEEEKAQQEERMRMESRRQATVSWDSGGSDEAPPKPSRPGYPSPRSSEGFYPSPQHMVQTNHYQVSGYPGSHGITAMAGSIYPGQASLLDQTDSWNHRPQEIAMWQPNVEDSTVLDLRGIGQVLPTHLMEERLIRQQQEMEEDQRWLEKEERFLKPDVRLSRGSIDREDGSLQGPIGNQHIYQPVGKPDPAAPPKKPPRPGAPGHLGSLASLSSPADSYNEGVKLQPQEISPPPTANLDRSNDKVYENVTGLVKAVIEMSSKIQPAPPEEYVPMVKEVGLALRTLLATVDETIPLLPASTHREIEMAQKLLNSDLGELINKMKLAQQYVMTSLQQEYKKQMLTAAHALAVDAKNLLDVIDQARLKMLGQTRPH
Chain of Fibroblast growth factor 2 (Homo sapiens) (P09038 whole entry, looked up): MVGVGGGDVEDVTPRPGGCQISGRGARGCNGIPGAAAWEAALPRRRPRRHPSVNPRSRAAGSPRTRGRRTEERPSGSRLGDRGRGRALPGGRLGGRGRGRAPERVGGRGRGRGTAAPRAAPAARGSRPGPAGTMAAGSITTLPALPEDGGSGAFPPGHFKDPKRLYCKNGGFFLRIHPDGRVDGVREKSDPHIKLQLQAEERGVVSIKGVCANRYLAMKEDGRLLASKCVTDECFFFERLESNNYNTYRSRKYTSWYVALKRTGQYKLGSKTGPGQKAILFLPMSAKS
Chain of Luciferin 4-monooxygenase (Photinus pyralis) (P08659 whole entry, looked up): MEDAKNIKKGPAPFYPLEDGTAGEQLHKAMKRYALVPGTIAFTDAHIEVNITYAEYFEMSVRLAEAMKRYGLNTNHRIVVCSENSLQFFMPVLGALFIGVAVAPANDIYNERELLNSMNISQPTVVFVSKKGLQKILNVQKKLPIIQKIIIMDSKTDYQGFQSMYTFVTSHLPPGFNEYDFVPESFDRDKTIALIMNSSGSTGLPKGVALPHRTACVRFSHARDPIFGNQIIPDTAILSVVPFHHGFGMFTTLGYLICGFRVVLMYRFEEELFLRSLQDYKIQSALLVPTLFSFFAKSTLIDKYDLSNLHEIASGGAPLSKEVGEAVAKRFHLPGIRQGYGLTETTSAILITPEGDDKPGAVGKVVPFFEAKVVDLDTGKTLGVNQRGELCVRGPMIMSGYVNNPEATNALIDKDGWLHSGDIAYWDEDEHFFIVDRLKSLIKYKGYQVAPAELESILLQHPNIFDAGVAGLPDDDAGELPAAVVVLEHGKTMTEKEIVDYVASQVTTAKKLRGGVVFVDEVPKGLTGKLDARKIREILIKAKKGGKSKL

As to `[N-]=[N+]=Nc1ccccc1[C@@H]1OC(c2ccc(OCCCO)cc2)=N[C@]1(CCS(=O)(=O)c1ccccc1)C(=O)N1CCOCC1`, the composite z-score in the assay with Albumin (Bos taurus) worked out at 0.815; in [2] it was 0.287; in [3], 0.0263; in assay [4], 0.618; in assay [5], 2.89; in [6], 0.483. In addition, the composite z-score in the assay on Sam68 (KHDRBS1) was 1.29; in assay [7], -0.535; in assay [8], 1.1; in assay [9], 1.48; in assay [10] it was 1.26; in assay [11], 0.488. The composite z-score in [12] was determined as 1.02; in assay [13], 1.33; in [14] it was 0.544; in the assay with Lefty1, 0.541; in assay [16] it was 1.3. The composite Z-score in assay [1] is 0.167 (inactive). Also, the results for the z-score in assay [15] and in [17] were 1.13 and -12.9 (active), respectively.
For `O=C1O[C@H](c2ccccc2)[C@H](c2ccccc2)N2[C@H]1[C@@H](C(=O)O)[C@]1(C(=O)Nc3ccc(C#CC4(O)CCCCCC4)cc31)[C@H]2c1ccc(OCCO)cc1`, the composite z-score with Albumin (Bos taurus) was 0.906; in assay [2] it was 0.0876; in [3], -0.0727; in assay [4], 0.672; in assay [5], 2.58; in assay [6], 0.78. Also, the composite z-score was 1.29 in the assay with Sam68 (KHDRBS1); -0.862 in [7]; 1.06 in assay [8]; 1.5 in [9]; 1.25 in [10]; 0.115 in assay [11]. The composite z-score in assay [12] was 0.979; in [13], 0.196; in [14], -0.333; in the assay on Lefty1, 0.473; in [16] it was 0.942. The composite Z-score in assay [1] is -0.0503 (inactive). Also, the z-score in assay [15] is -1.42; in assay [17] it was -2.75 (inactive).
As for `O=C1N(CCS(=O)(=O)c2ccccc2)c2ccccc2C[C@@]12COC(c1ccc(OCCCO)cc1)=N2`, the composite z-score in the assay with Albumin (Bos taurus) was -0.746; in assay [2], 0.364; in assay [3], 0.314; in assay [4] it was 0.636; in [5], 2.4; in assay [6], 0.266. Besides, the composite z-score in the assay with Sam68 (KHDRBS1) was found to be 1.3; in [7], 0.866; in assay [8], 1.15; in assay [9], 2.83; in assay [10] it was 1.25; in [11] it was 1.16. Besides, the composite z-score in assay [12] came to 0.962; in assay [13], 1.28; in assay [14] it was 0.87; in the assay on Lefty1 it was 0.222; in assay [16], 0.611. Further, the composite Z-score in assay [1] was -0.279 (inactive). Also, the z-score in assay [15] is -0.0718; in assay [17], -1.63 (inactive).
Turning to `CC(C)(C)OC(=O)CC[C@]1(C(=O)N2CCCCC2)N=C(c2ccc(OCCCO)cc2)O[C@H]1c1ccccc1N=[N+]=[N-]`, the composite z-score was 0.657 in the assay with Albumin (Bos taurus); 0.128 in assay [2]; -0.0391 in [3]; 0.528 in assay [4]; 2.05 in assay [5]; -0.0995 in assay [6]. The composite z-score in the assay on Sam68 (KHDRBS1) was 1.25; in assay [7], -0.292; in assay [8], 1.19; in assay [9], 2.92; in assay [10], 1.26; in assay [11] it was 1.91. Further, the composite z-score stood at 0.753 in [12]; 0.771 in [13]; 1.6 in assay [14]; 0.513 in the assay on Lefty1; 0.971 in assay [16]. Moreover, the composite Z-score in assay [1] was 2.33 (inactive). Also, the z-score in assay [15] was 2.83; in [17], -12.8 (active).
For `O=C1N(CCS(=O)(=O)c2ccccc2)Cc2ccccc2C[C@]12N=C(c1ccc(OCCCO)cc1)O[C@@H]2c1ccccc1`, the composite z-score with Albumin (Bos taurus) was -0.591; in assay [2], 0.567; in assay [3], 0.189; in [4], 0.396; in [5] it was 3.41; in assay [6], 1.17. For the same compound, the composite z-score came out at 1.13 in the assay on Sam68 (KHDRBS1); 1.17 in assay [7]; 1.12 in assay [8]; 2.51 in assay [9]; 1.08 in assay [10]; 0.342 in [11]. Further, the composite z-score in assay [12] came to 0.356; in assay [13], 1.5; in assay [14], 1.91; in the assay on Lefty1, 0.557; in assay [16], 1.13. For the same compound, in [1], the composite Z-score is 0.339 (inactive). In addition, the values for the z-score in [15] and in assay [17] were 0.685 and -1 (inactive), respectively.
With `COc1ccc(NN2C(C(O)c3ccc(OC)c(OCc4ccccc4)c3)C=CC3C(=O)N(C4CCCCC4)C(=O)C32)cc1` (stereo not given), the composite z-score with Albumin (Bos taurus) is 0.976; in assay [2], 0.252; in assay [3], -0.122; in assay [4], 0.274; in assay [5], 2.52; in assay [6], 0.0516. The composite z-score came out at 1.24 in the assay on Sam68 (KHDRBS1); 0.275 in [7]; 1.11 in assay [8]; 0.867 in [9]; 1.21 in assay [10]; 0.625 in assay [11]. For the same compound, the composite z-score in assay [12] worked out at 1.01; in assay [13], 1.29; in assay [14] it was 0.0862; in the assay with Lefty1 it was 0.461; in assay [16], 0.571. The composite Z-score in assay [1] is 0.745 (inactive). The z-score in [15] is 0.492; in [17], 1.16 (inactive).

(Values after PubChem BioAssay.)
